In the supplement of paper PMC12067093, “Discovery and optimisation of a covalent ligand for TRIM25 and its application to targeted protein ubiquitination” (Chemical Science, 2025):
Of roughly 21,000 targets only a part is listed; those with the largest changes were picked by preference.

Compound: Cc1cc(ccc1-c1ccccc1)C(=O)N1CCCN(CC1)C(=O)CCl [compound 10]
Test: probe-labelled cysteine peptide fold change vs DMSO (competition) (log2 fold change); higher = less target engagement (more negative = stronger competition)
Conditions: THP-1, incubation time: 4 h
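Also: competitive profiling in live THP-1 cells: cysteine peptides tagged with an iodoacetamide desthiobiotin (IA-DTB) probe, intensity after compound treatment relative to DMSO-treated cells.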

Sequence of UniProt P30837 (P30837 whole entry, looked up): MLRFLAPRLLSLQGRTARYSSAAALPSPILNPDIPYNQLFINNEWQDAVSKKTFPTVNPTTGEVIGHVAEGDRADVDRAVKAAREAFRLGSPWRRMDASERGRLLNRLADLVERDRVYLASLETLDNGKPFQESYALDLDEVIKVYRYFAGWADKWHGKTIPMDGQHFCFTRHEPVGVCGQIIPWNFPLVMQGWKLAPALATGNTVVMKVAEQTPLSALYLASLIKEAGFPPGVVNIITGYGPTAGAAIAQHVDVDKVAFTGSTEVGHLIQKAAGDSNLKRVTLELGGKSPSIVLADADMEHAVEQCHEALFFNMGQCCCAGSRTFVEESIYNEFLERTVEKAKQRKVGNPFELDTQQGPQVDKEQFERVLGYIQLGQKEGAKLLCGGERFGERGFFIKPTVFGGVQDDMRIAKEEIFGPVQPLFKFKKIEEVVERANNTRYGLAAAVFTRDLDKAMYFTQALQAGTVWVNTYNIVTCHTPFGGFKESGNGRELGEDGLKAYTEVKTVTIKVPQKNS
Sequence of UniProt Q96Q83 (Q96Q83 whole entry): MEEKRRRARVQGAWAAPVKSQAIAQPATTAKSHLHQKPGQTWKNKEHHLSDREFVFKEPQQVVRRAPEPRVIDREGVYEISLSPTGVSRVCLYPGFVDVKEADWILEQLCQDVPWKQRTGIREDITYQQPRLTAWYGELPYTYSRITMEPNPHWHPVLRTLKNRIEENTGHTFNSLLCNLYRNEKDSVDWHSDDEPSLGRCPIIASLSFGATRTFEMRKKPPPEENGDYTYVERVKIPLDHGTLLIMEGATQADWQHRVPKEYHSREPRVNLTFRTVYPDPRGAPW
Sequence of UniProt Q6UXV4 (Q6UXV4 whole entry, looked up): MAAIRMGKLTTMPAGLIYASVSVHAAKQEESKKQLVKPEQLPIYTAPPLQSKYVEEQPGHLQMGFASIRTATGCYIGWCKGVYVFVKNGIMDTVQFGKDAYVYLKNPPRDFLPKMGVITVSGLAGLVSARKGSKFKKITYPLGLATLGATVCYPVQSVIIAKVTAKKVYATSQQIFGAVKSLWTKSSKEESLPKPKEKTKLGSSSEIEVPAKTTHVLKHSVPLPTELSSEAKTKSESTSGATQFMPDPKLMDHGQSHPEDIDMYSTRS
Sequence of UniProt P14550 (P14550 whole entry, looked up): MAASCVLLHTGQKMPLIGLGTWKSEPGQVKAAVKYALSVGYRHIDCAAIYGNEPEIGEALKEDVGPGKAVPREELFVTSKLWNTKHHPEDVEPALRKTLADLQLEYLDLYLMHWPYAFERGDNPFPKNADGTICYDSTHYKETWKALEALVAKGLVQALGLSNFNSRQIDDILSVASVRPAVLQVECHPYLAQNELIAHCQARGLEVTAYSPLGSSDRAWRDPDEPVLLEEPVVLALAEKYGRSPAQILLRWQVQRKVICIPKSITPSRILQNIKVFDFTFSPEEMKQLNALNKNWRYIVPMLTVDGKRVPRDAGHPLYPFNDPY
Sequence of UniProt Q66PJ3 (Q66PJ3 whole entry, looked up): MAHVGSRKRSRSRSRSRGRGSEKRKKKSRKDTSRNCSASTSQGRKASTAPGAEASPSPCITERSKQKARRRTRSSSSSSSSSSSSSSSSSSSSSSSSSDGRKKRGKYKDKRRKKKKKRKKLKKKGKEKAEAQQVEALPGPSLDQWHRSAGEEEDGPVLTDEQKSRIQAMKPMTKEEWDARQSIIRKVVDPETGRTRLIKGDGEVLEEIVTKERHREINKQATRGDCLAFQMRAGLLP
Sequence of UniProt P49189 (P49189 whole entry, looked up): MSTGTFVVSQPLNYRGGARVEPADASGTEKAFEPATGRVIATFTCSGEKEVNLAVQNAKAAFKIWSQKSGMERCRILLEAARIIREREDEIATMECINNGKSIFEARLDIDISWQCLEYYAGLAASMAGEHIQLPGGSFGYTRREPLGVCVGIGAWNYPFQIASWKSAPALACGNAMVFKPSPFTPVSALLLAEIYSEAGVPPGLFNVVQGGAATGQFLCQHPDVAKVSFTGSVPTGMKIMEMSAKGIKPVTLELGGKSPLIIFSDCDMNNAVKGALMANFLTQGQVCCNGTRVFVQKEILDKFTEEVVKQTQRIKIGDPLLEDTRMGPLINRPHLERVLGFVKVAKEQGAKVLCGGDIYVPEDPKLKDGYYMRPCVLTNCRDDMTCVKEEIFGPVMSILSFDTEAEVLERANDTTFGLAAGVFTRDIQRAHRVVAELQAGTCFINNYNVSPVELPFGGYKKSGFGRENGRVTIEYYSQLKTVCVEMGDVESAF
Sequence of UniProt Q9BZE9 (Q9BZE9 whole entry, looked up): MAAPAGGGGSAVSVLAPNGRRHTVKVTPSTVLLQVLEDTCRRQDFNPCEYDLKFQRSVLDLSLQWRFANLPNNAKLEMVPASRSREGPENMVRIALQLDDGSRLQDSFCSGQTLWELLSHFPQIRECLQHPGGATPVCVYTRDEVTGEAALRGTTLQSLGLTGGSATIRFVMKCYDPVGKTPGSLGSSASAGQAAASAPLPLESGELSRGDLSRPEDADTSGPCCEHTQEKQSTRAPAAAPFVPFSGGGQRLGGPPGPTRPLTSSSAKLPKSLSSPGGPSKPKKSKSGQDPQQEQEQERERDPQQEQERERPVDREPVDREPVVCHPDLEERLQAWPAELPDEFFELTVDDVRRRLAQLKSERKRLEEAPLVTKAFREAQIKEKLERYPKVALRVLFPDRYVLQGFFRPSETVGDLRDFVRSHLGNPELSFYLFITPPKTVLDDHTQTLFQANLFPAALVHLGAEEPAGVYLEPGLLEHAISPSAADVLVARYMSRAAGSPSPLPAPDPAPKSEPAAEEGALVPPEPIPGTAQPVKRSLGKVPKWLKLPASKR
Sequence of UniProt P54886 (P54886 whole entry, looked up): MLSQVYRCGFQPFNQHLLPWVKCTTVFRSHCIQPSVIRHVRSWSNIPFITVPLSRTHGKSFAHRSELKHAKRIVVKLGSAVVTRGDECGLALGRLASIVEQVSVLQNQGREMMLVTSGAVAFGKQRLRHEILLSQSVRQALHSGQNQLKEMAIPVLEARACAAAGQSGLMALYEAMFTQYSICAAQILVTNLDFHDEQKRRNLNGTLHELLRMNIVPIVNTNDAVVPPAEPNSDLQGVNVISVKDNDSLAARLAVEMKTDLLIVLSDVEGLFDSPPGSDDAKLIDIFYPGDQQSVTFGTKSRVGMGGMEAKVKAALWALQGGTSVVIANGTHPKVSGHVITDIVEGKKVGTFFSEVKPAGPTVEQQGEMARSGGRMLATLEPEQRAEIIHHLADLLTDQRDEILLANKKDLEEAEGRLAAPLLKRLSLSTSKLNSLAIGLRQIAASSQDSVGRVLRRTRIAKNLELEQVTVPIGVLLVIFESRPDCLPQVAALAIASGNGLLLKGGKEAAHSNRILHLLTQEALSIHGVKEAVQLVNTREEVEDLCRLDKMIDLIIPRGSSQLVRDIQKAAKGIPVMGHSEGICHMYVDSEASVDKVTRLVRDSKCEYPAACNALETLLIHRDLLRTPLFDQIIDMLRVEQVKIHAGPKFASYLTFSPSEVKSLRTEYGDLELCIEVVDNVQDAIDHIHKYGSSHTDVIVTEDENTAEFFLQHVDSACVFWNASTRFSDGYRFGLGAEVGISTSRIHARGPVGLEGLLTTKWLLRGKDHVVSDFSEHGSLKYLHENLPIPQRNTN
Sequence of UniProt P31939 (P31939 whole entry, looked up): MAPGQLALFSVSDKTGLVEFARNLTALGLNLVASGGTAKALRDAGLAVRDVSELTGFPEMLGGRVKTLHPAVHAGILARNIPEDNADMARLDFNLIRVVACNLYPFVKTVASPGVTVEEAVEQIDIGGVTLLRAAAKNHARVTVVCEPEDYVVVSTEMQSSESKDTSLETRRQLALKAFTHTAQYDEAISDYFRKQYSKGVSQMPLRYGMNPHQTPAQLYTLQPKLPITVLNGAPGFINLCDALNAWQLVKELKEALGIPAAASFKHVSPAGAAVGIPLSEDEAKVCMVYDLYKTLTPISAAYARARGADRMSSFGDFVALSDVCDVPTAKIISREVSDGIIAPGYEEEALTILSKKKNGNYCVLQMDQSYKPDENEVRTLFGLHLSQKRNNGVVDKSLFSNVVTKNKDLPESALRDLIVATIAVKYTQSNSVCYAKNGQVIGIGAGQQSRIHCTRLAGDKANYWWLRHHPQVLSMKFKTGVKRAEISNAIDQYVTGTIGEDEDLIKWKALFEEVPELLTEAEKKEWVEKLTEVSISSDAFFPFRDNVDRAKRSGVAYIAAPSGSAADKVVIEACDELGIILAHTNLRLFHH

Target | probe-labelled cysteine peptide fold change (10 µM) | probe-labelled cysteine peptide fold change (50 µM)
ALDH9A1_P49189_267_SPLIIFSDCDMNNAVK (UniProt P49189) | 0.208 | 0.2
ADNP2_Q6IQ32_220_CNANASSQDALMYHILTSDIHR (UniProt Q6IQ32) | 0.0714 | 0.0124
ALDH18A1_P54886_674_SLRTEYGDLELCIEVVDNVQDAIDHIHK (UniProt P54886) | 0.115 | -0.188
ALDH1B1_P30837_169_TIPMDGQHFCFTR (UniProt P30837) | 0.00215 | -0.131
ANAPC1_Q9H1A4_1630_LLVPVDVDTNTPCYALLEVTYK (UniProt Q9H1A4) | -0.151 | 0.155
ALKBH3_Q96Q83_201_CPIIASLSFGATR (UniProt Q96Q83) | 0.189 | -0.104
APOOL_Q6UXV4_74_TATGCYIGWCK (UniProt Q6UXV4) | -0.823 | -1.75
ARL6IP4_Q66PJ3-3_220_NCSASTSQER (UniProt Q66PJ3) | -0.274 | -0.819
ASPSCR1_Q9BZE9_224+225_GDLSRPEDADTSGPCCEHTQEK (UniProt Q9BZE9) | -0.786 | -1.37
ATRX_P46100_1531_CPITTK (UniProt P46100) | -0.402 | -1.05
AKR1A1_P14550_46_HIDCAAIYGNEPEIGEALKEDVGPGK (UniProt P14550) | -0.393 | -1.14
ATIC_P31939_101_VVACNLYPFVK (UniProt P31939) | 0.119 | 0.0511
ATRX_P46100_1242_IKPVTENLVLSSHTGFCQSSGDEALSK (UniProt P46100) | -0.15 | -0.661
AGL_P35573_126_VGADNHVLPLDCVTLQTFLAK (UniProt P35573) | 0.128 | 0.0379
